Key:
Assay in all cases: PBM binding z-score (relative to random genomic background probes); higher = stronger binding; sequences stand for … in GC…GCGATTGACAGCGTAGAATGAAGG
[1] = system: RARb homodimer (NR concentration 270 nM)
Method in brief: (§1)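 For binding z-scores, the reference was random background probes on custom Agilent 4×180K protein-binding microarrays. These arrays were incubated 1 h with ligand-free nuclear receptor dimers in PBS pH 7.4, 2% milk, 0.02% Triton X-100, 1 mM DTT, 0.2 mg/mL BSA and 0.4 mg/ml salmon testes DNA. Fluorescence was scanned after antibody detection of each partner (one per run) and regression-normalized.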

[2] = system: RARg:RXRa (NR concentration 270 nM, RXRa partner concentration 90 nM)
Method in brief: as §1

[3] = system: RARg homodimer (NR concentration 270 nM)
Method in brief: as §1

[4] = system: RXRa DBDmut IVT, anti-RXR (DBD mutation: RXRa K156A/R161A, NR concentration 90 nM)
Method in brief: as §1

[5] = system: RXRa homodimer (NR concentration 180 nM)
Method in brief: as §1

[6] = system: THRa:RXRa (NR concentration 90 nM, RXRa partner concentration 90 nM)
Method in brief: as §1

[7] = system: THRa homodimer (NR concentration 90 nM)
Method in brief: as §1

[8] = system: VDR homodimer (NR concentration 270 nM)
Method in brief: as §1

Sequence	PBM binding z-score [1]	PBM binding z-score [2]	PBM binding z-score [3]	PBM binding z-score [4]	PBM binding z-score [5]	PBM binding z-score [6]	PBM binding z-score [7]	PBM binding z-score [8]
TCATATAGGTAAACAGGTGAAATTCCGTAAGTTA	0.605	0.589	0.48	1.58	1.07	0.752	0.651	0.614
CAAACTTGGTCACAGAGGTCAAAGTCCGTGCGTA	4.73	5.89	5.25	2.34	6.56	3.98	1.36	4.8
GAGACAGGGTCAAGGCCAGAGTACGCGTATTGAT	3.45	5.32	5.34	1.95	6.25	3.52	1.06	1.98
CCTTACGGGTCACTGACCGGTTATAGCATTTGGA	3.25	5.43	4.56	1.45	4.82	2.56	0.389	0.995
TCTGCTAGATCAACGATGGTCAGCTAATCTGCTA	-0.588	-0.514	-0.512	-0.127	-0.276	-0.945	-1.71	-1.45
CGAACTATGTCATCCAGGACAGTGAATACATTGA	0.612	0.908	1.14	0.468	0.578	1.71	0.973	0.592
GCTAGTTGGTCAATAAAAGGTCACACACCGGTCG	5.51	6.07	5.18	0.854	5.51	3.66	1.83	2.11
